# Experimental data from PubChem BioAssay.
# A number with no mark means an inactive call. Calls of active or inactive are those of the source.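 Rule for the calls, unless noted: active = efflux inhibition above 0.42, the validation set average plus 4 SD; inconclusive = no clear call, values can overlap the other calls; inactive = the rest.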
# Molecular target: Lethal factor (Bacillus anthracis) (UniProt P15917)
# Test: Bacillus anthracis lethal factor inhibition, microsphere flow cytometry protease assay, validation at 10 µM (AID 588461; call rule not given here)
# Conditions: multiplex microsphere protease cleavage assay, stronger effect = higher value
# Sequence of Lethal factor (Bacillus anthracis) (P15917 whole entry, looked up): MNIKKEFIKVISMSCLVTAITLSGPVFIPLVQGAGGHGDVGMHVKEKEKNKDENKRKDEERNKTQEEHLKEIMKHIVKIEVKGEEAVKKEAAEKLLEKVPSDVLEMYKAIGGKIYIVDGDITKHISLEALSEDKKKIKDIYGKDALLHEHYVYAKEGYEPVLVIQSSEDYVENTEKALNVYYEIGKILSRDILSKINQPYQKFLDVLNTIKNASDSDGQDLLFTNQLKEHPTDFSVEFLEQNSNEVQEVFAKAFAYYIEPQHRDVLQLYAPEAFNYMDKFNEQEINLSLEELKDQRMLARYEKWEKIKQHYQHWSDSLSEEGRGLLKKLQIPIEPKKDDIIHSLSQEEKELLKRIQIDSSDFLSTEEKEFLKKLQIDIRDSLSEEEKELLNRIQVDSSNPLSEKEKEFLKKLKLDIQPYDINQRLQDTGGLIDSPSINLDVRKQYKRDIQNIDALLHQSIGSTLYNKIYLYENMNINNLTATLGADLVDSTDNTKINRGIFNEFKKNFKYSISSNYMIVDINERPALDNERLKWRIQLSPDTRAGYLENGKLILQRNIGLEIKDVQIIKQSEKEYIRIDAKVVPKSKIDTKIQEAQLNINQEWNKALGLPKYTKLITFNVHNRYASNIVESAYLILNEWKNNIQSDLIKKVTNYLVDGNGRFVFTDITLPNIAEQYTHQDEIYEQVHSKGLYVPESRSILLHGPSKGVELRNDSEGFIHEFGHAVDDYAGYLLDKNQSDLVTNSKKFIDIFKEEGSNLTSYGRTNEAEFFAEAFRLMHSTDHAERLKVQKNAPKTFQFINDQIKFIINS
row,SMILES,inhibition
1,C[C@]12CCC(=O)C(O)=C1CC[C@@H]1[C@@H]2CC[C@]2(C)C(=O)CC[C@@H]12,-6.6%
2,CN1[C@@H]2CC[C@H]1CC(OC(=O)C1C=Nc3ccccc31)C2 (stereo partly drawn),4.3%
3,O=C1CSC2N1CCNC21CCCCC1 (stereo not drawn),-3.4%
4,C[C@H]1CCCC(=O)CCCCCc2cc(O)cc(O)c2C(=O)O1,4.1%
5,CC(=O)Nc1cc([As](=O)(O)O)ccc1O,5.5%
6,NCC(O)c1ccc(O)cc1 (stereo not drawn),6%

# System: not listed separately
# Test: Nile Red efflux blockade in pump-expressing yeast – validation compound set, multiplex, phenotypic, pilot screen (AID 588506);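 note: Nile Red retained in cells so higher fluorescence means more efflux inhibition; 0 = negative control wells and 1 = enniatin B 25 µM full block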
# Conditions: S. cerevisiae pump-expressing triplex, Nile Red efflux flow cytometry; at 10 µM; stronger effect = higher value
row,SMILES,efflux inhibition (fraction of control)
1,CCC(COC(=O)c1cc(OC)c(OC)c(OC)c1)(c1ccccc1)N(C)C (stereo not drawn),0.04
2,Nc1ccc([As](=O)(O)O)cc1,-0.35
3,CCCC(C)(COC(N)=O)COC(=O)NC(C)C (stereo not drawn),-0.13
4,c1cnc2c(c1)ccc1ncccc12,0.08
5,NCCc1ccc(O)cc1,-0.09
6,C[C@]12CC[C@@H]3c4ccc(O)c(O)c4CC[C@H]3[C@@H]1CC[C@@H]2O,-0.28
7,CC(CCc1ccccc1)NC(C)C(O)c1ccc(O)cc1 (stereo not drawn),-0.28
8,Clc1ccc(COC(Cn2ccnc2)c2ccc(Cl)cc2Cl)c(Cl)c1 (stereo not drawn),0.33
9,CC12CN3CC(c4ccccc4)(CN(C1)C31CCCCC1)C2=O,-0.03
10,c1ccc2c(c1)OCC(C1=NCCN1)O2 (stereo not drawn),-0.12
11,COc1cc(/C=C2\C(=O)NC(=O)N(c3ccccc3)C2=O)c([N+](=O)[O-])cc1OC,-0.09
12,CC12CCC3C(CC=C4CC5(CCC43C)OCCO5)C1CCC2=O (stereo not drawn),-0.24
13,COc1ccc2c3c([nH]c2c1)C(C)=NCC3,-0.24
14,CCCC(=O)OCC[N+](C)(C)C,-0.06
15,C[C@]12CCC(=O)C=C1CC[C@@H]1[C@@H]2C(=O)C[C@]2(C)C(=O)CC[C@@H]12,0.12
16,Cc1nc2ccccc2c(=O)n1-c1ccc(C(=O)O)cc1,-0.43
17,Cc1c2ccncc2c(C)c2c1[nH]c1ccccc12,0.3
18,CC/C(=C\C=C\[C@@H]1C=C[C@@H]2CCC[C@H]2[C@@H]1C(=O)c1ccc[nH]1)[C@@H]1O[C@@H]([C@@H](C)C(=O)O)CC[C@@H]1C,0
19,C[C@]12CCC(=O)C(O)=C1CC[C@@H]1[C@@H]2CC[C@]2(C)C(=O)CC[C@@H]12,-0.17
20,CN1[C@@H]2CC[C@H]1CC(OC(=O)C1C=Nc3ccccc31)C2 (stereo partly drawn),-0.2
21,O=C1CSC2N1CCNC21CCCCC1 (stereo not drawn),1.11 (active)
22,C[C@H]1CCCC(=O)CCCCCc2cc(O)cc(O)c2C(=O)O1,-0.13
23,CC(=O)Nc1cc([As](=O)(O)O)ccc1O,0
24,NCC(O)c1ccc(O)cc1 (stereo not drawn),-0.35

# Molecular target: ATP-binding cassette sub-family B member 6 (Homo sapiens) (UniProt Q9NP58)
# Sequence (Q9NP58 whole entry, looked up): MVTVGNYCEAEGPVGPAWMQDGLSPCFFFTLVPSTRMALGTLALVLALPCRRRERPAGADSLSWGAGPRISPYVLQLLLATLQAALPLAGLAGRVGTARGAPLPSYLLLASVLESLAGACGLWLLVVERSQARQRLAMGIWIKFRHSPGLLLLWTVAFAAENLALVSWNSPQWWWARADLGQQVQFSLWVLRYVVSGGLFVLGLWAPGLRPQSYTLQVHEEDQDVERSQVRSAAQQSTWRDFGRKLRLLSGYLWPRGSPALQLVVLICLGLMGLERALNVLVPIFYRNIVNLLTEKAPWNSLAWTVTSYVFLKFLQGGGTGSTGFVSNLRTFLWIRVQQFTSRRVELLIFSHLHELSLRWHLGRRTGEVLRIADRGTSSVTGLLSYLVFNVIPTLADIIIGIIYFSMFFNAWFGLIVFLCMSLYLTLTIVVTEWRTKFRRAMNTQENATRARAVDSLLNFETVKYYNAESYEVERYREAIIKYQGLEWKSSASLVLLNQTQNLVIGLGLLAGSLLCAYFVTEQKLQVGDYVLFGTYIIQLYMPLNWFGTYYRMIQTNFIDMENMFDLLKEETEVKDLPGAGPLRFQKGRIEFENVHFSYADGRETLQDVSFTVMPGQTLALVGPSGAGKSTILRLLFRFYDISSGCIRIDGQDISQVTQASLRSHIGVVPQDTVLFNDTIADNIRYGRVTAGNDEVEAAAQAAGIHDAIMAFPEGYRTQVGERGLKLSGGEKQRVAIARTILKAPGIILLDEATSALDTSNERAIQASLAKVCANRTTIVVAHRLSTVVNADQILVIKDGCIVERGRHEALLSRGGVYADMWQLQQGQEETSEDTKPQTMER
# Test: blockers of ABCB6-driven porphyrin uptake – K562-ABCB6 cells, flow cytometry, validation set, pilot screen (AID 588550;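 active = inhibition above the screen-wide mean plus 3 SD, about 51%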;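 note: 0% = DMSO wells and 100% = benzethonium chloride 70 µM positive control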)
# Conditions: K562-ABCB6 porphyrin accumulation, 1 h, at 10 µM, stronger effect = higher value
row,SMILES,inhibition
1,CCC(COC(=O)c1cc(OC)c(OC)c(OC)c1)(c1ccccc1)N(C)C (stereo not drawn),15%
2,Nc1ccc([As](=O)(O)O)cc1,3%
3,CCCC(C)(COC(N)=O)COC(=O)NC(C)C (stereo not drawn),6%
4,c1cnc2c(c1)ccc1ncccc12,4%
5,NCCc1ccc(O)cc1,-2%
6,C[C@]12CC[C@@H]3c4ccc(O)c(O)c4CC[C@H]3[C@@H]1CC[C@@H]2O,7%
7,CC(CCc1ccccc1)NC(C)C(O)c1ccc(O)cc1 (stereo not drawn),10%
8,Clc1ccc(COC(Cn2ccnc2)c2ccc(Cl)cc2Cl)c(Cl)c1 (stereo not drawn),5%
9,CC12CN3CC(c4ccccc4)(CN(C1)C31CCCCC1)C2=O,-51%
10,c1ccc2c(c1)OCC(C1=NCCN1)O2 (stereo not drawn),7%
11,COc1cc(/C=C2\C(=O)NC(=O)N(c3ccccc3)C2=O)c([N+](=O)[O-])cc1OC,-21%
12,CC12CCC3C(CC=C4CC5(CCC43C)OCCO5)C1CCC2=O (stereo not drawn),15%
13,COc1ccc2c3c([nH]c2c1)C(C)=NCC3,-229%
14,CCCC(=O)OCC[N+](C)(C)C,13%
15,C[C@]12CCC(=O)C=C1CC[C@@H]1[C@@H]2C(=O)C[C@]2(C)C(=O)CC[C@@H]12,-30%
16,Cc1nc2ccccc2c(=O)n1-c1ccc(C(=O)O)cc1,-3%
17,CC/C(=C\C=C\[C@@H]1C=C[C@@H]2CCC[C@H]2[C@@H]1C(=O)c1ccc[nH]1)[C@@H]1O[C@@H]([C@@H](C)C(=O)O)CC[C@@H]1C,-1%
18,C[C@]12CCC(=O)C(O)=C1CC[C@@H]1[C@@H]2CC[C@]2(C)C(=O)CC[C@@H]12,21%
19,CN1[C@@H]2CC[C@H]1CC(OC(=O)C1C=Nc3ccccc31)C2 (stereo partly drawn),7%
20,O=C1CSC2N1CCNC21CCCCC1 (stereo not drawn),42%
21,C[C@H]1CCCC(=O)CCCCCc2cc(O)cc(O)c2C(=O)O1,0%
22,CC(=O)Nc1cc([As](=O)(O)O)ccc1O,6%
23,NCC(O)c1ccc(O)cc1 (stereo not drawn),8%
